For some assays here: Results with a measured potency or affinity are listed apart. Calls of active or inactive are those of the source.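 How the source made its calls, unless noted: active means primary screen activator hit with a dose response curve and TRPC4 channel activation at any tested dose; inactive means no activation, no dose response, or not a primary hit.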
Assays:
[1] = test system: TRPC4 beta (transient receptor potential cation channel C4), mouse; test: TRPC4 cation channel opening, retest – cell-based, Fluo4 calcium, HEK293 TRPC4beta/mu-opioid, duplicates, 10 µM, confirmation (AID 2426;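 active means fluorescence ratio normalized to control raised more than 50% in primary screen plus both repeat runs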); conditions: Fluo4 calcium fluorescence, at 10 µM; stronger effect = higher value
[2] = test system: transient receptor potential cation channel C4 beta (TRPC4), mouse; test: TRPC4 cation channel opening, second retest – cell-based, second round, Fluo4, HEK293 TRPC4beta/mu-opioid, 1 µM, confirmation (AID 2461;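 active means primary screen active and over 50% activation in each of two duplicate runs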); conditions: Fluo4 calcium fluorescence, at 1 µM; stronger effect = higher value
[3] = test system: TRPC4 (transient receptor potential cation channel C4 beta), mouse; test: potentiation of DAMGO EC20 TRPC4 response – cell-based, second round, Fluo-4, HEK293 TRPC4beta/mu-opioid, 1 µM, confirmation (AID 2554;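 active means primary screen hit whose fluorescence ratio, in both repeats, exceeds the weak agonist control mean by 3 SD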); conditions: DAMGO EC20, Fluo-4 calcium flux, at 1 µM; stronger effect = higher value
[4] = test system: TRPC4 beta (transient receptor potential cation channel C4), mouse; test: potentiation of DAMGO EC20 TRPC4 response – cell-based, Fluo-4, HEK293 TRPC4beta/mu-opioid, confirmation (AID 2555;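 active means primary screen hit whose calcium fluorescence ratio, in both repeats, exceeds the weak agonist control mean by 3 SD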); conditions: DAMGO EC20, Fluo-4 calcium flux, at 10 µM; stronger effect = higher value
[5] = target: Short transient receptor potential channel 4 (Mus musculus) (UniProt Q9QUQ5); test: blockers of DAMGO-evoked TRPC4 calcium flux – cell-based, Fluo4, HEK293 TRPC4beta/mu-opioid, confirmation (AID 2636;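 active means calcium signal cut by more than 3 SD below the full-agonist control yet still positive, in both repeats and the earlier primary screen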); conditions: at 10 µM; stronger effect = higher value
Short transient receptor potential channel 4 (Mus musculus), sequence (Q9QUQ5 whole entry, looked up): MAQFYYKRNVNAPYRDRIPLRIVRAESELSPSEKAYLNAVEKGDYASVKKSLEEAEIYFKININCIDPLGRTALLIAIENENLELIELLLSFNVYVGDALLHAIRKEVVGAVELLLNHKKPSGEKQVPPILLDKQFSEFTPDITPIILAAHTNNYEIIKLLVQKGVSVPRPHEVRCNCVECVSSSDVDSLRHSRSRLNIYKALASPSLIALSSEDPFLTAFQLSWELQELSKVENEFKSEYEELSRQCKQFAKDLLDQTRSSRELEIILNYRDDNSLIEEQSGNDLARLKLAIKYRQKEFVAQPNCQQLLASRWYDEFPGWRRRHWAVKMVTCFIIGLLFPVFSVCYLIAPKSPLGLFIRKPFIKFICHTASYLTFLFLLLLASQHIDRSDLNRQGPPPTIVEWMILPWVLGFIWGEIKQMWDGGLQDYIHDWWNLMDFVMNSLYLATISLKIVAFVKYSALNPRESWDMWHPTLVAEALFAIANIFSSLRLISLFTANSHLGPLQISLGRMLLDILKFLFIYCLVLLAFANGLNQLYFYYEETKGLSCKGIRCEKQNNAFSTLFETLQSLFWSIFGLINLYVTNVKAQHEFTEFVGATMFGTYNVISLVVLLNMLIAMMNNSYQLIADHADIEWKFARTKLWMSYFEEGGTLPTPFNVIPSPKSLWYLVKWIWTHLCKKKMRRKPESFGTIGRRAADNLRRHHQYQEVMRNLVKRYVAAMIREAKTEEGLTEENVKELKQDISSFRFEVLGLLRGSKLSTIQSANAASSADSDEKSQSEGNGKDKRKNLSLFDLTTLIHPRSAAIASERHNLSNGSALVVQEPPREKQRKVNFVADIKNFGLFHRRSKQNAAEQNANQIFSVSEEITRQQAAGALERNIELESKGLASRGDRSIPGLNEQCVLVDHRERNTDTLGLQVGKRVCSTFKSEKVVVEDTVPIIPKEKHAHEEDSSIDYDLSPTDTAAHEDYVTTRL

[6] = target: Short transient receptor potential channel 4 (Mus musculus) (UniProt Q9QUQ5); test: blockers of DAMGO-evoked TRPC4 calcium flux – cell-based, second round, Fluo4, HEK293 TRPC4beta/mu-opioid, 1 µM, confirmation (AID 2637;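 active means calcium signal ratio cut to more than 3 SD under the fully stimulated control mean yet still positive, in both repeats and the primary screen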;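 on inhibition: percent of integrated ratio relative to wells lacking test compound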); conditions: at 1 µM; stronger effect = higher value
[7] = target: Short transient receptor potential channel 4 (Mus musculus) (UniProt Q9QUQ5); test: calcium entry via TRPC4 opening agents – cell-based, HEK293 TRPC4/mu-opioid, Fluo-4 calcium, dose response (AID 434937)
[8] = target: Short transient receptor potential channel 4 (Mus musculus) (UniProt Q9QUQ5); test: potentiation of DAMGO-evoked TRPC4 calcium signal – cell-based, HEK293 TRPC4/mu-opioid, Fluo-4 calcium, EC20 DAMGO, dose response (AID 434941;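 active means earlier screen potentiator hit that boosts the TRPC4 ion channel at some dose, with a dose response; inactive means no potentiation, no dose response, or not a prior hit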;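 further: calcium entry triggered by an EC20 dose of DAMGO at the co-expressed mu-opioid receptor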)
[9] = target: Short transient receptor potential channel 6 (Mus musculus) (UniProt Q61143); test: TRPC6 blockade by TRPC4 inhibitor hits – cell-based, HEK293, membrane potential dye, duplicate, selectivity assay for TRPC4 inhibitor project, confirmation (AID 434948;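 active means active in primary screen and both duplicates, each dropping signal beyond three positive-control SD with fluorescence still positive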); conditions: HEK293 TRPC6, membrane potential dye fluorescence, at 10 µM, stimulated with maximal-effect acetylcholine; stronger effect = higher value
Short transient receptor potential channel 6 (Mus musculus), sequence (Q61143 whole entry, looked up): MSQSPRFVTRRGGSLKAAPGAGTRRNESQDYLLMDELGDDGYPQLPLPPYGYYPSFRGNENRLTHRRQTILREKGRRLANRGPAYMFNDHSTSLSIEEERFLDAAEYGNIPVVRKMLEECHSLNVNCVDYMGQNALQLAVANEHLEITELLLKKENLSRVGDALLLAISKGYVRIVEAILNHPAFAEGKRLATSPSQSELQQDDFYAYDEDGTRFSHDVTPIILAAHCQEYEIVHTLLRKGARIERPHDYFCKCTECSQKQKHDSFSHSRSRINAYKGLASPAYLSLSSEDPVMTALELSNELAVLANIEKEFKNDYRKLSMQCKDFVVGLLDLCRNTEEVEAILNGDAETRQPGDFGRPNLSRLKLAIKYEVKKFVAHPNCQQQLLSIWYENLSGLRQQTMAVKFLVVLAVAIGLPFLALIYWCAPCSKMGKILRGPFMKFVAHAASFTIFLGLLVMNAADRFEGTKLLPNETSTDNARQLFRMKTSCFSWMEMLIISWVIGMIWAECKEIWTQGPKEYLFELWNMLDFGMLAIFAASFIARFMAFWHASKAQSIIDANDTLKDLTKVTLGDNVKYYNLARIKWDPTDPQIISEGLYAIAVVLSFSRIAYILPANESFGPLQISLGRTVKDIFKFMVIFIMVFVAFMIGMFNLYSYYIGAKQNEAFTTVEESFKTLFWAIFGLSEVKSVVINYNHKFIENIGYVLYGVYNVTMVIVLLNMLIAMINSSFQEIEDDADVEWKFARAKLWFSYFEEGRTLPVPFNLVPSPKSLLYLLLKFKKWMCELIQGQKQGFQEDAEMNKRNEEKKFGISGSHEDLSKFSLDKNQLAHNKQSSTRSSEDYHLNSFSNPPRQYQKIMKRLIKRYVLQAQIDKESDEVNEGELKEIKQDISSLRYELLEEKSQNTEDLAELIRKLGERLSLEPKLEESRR

[10] = target: Short transient receptor potential channel 6 (Mus musculus) (UniProt Q61143); test: TRPC6 opening by TRPC4 activator hits – cell-based, HEK293, membrane potential dye, duplicate, selectivity assay for TRPC4 activator project, confirmation (AID 434950;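 active means membrane potential signal rise above negative control mean plus 3 SD in both duplicates, also active in the earlier TRPC4 screen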); conditions: HEK293 TRPC6, membrane potential fluorescence, at 10 µM; activation: stronger effect = higher value; outcome: activation
[11] = target: Short transient receptor potential channel 6 (Mus musculus) (UniProt Q61143); test: positive modulators of mouse TRPC6 channel – HEK293 cells, membrane potential dye, duplicate, selectivity assay for TRPC4 potentiator project, confirmation (AID 434952;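 active means compound raising the membrane signal above positive-control mean plus 3 SD in both repeats, and a primary screen hit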); conditions: HEK293 TRPC6, membrane potential dye fluorescence, at 10 µM, maximal acetylcholine added after compound; stronger effect = higher value
[12] = target: Short transient receptor potential channel 4 (Mus musculus) (UniProt Q9QUQ5); test: calcium flux activators in TRPC4/5HT1a cells, counter-screen for TRPC4 activator project, cell-based, second counter screen, HEK293 TRPC4/5HT1a, Fluo-4 (AID 434977;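 active means calcium signal rise above buffer-control mean plus 5 SD in both duplicates, and also a hit in the primary screen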); conditions: Fluo-4 calcium flux, at 10 µM; stronger effect = higher value
[13] = serotonin-gated TRPC4 signal block – cell-based, second counter screen, HEK293 TRPC4/5HT1a, Fluo-4, counter-screen for TRPC4 inhibitor project, confirmation (AID 434978;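 active means primary screen active whose calcium signal fell more than 3 SD beyond the full-serotonin control mean in both duplicate plates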;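 on outcome: serotonin given first at submaximal then at maximal dose after compound preincubation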); conditions: Fluo-4 calcium flux, at 10 µM, serotonin added to trigger calcium flux; stronger effect = higher value
[14] = test system: TRPC4 (mouse), co-expressed with 5HT1a in HEK293; test: enhancement of serotonin-evoked TRPC4 response – cell-based, second counter screen, HEK293 TRPC4/5HT1a, Fluo-4, counter-screen for TRPC4 potentiator project, confirmation (AID 434979;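 active means signal rise over 3 SD above mean of control wells given weak agonist, in both repeats and first screen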); conditions: Fluo-4 calcium flux, at 10 µM, serotonin added at its EC20 dose; stronger effect = higher value
[15] = nonspecific calcium rise without TRPC4 – cell-based, HEK293 mu-opioid receptor line, counter-screen for TRPC4 activator project, confirmation (AID 449723;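 active means hit in primary screen, with calcium signal over 5 SD above buffer well mean in both duplicates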;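 further: counter screen cells carry the mu-opioid receptor alone and lack TRPC4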); conditions: HEK293 mu-opioid cells, Fluo-4 calcium fluorescence, at 10 µM; stronger effect = higher value
[16] = nonspecific potentiation of DAMGO calcium response – cell-based, HEK293 mu-opioid receptor line, counter-screen for TRPC4 allosteric potentiator project, confirmation (AID 449724;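 active means calcium signal rise more than 3 SD above the low-dose agonist control mean, in both duplicate plates and the primary screen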); conditions: HEK293 mu-opioid receptor cells, Fluo-4 calcium flux, at 10 µM, compound added before EC20 DAMGO stimulus; stronger effect = higher value

Measured: inhibition

CCCCn1c2ccccc2c2nnc(SCCN3CCCCC3)nc21
active: [5] 84% | [9] 44.5% | [13] 31.3%
inactive: all other assays above

CCCCc1nc(SCCOC)c2c(=O)n(C)c(=O)n(C)c2n1
active: [5] 88% | [13] 12.3%
inactive: all other assays above

Cc1ccccc1OCCn1c(C)nc2ccccc21
active: [5] 36% | [6] 57% | [13] 13.3%
inactive: all other assays above

CCN(CC)CCN(C(=O)c1ccccc1OC)c1nc2ccc(F)cc2s1
active: [5] 84%
inactive: all other assays above

COc1cccc(N2CC(O)=C(c3nc4ccccc4c(=O)[nH]3)C2=N)c1
active: [5] 74% | [6] 47% | [13] 37.5%
inactive: all other assays above

Cc1c(C(=O)NCC(c2ccco2)N(C)C)oc2c(Cl)cccc12 (centres undefined)
active: [5] 94% | [6] 70%
inactive: all other assays above

O=C1COc2ccc(N3C(=O)C=CC3=O)cc2N1
active: [5] 88% | [13] 31.1%
inactive: all other assays above

C=CCN(CC(O)c1cccc([N+](=O)[O-])c1)C(C)CCc1ccccc1 (centres undefined)
active: [5] 79% | [13] 25.6%
inactive: all other assays above

CC(NC(=O)c1ccco1)C(c1cccs1)N1CCN(c2ccccc2)CC1 (centres undefined)
active: [5] 98% | [6] 51%
inactive: all other assays above

CC(C)Cc1cc(CN2CCCC(CO)(Cc3cccc(Cl)c3)C2)[nH]n1 (centres undefined)
active: [5] 91% | [13] 42.2%
inactive: all other assays above

CCn1c(NCc2c[nH]c3ccccc23)nc2ccccc21
active: [5] 89% | [13] 32.7%
inactive: all other assays above

COc1ccc(Nc2c3c(nc4ccccc24)CCC3)cc1
active: [5] 98% | [13] 22.1%
inactive: all other assays above

Cc1ccc(CNC(C)c2ccccc2)cc1 (centres undefined)
active: [5] 92% | [13] 30.6%
inactive: all other assays above

CCCCn1c(SCC(=O)OCC)nc2c(sc(=S)n2-c2ccccc2OC)c1=O
active: [5] 94% | [13] 14%
inactive: all other assays above

Source: PubChem BioAssay
